This is an account of results in PubChem BioAssay AID1159580 (chemical genetic matrix, 2015).

The campaign covered roughly 5,500 compounds. About 2,000 (36%) were called active. Not shown: some 18% with an inconclusive outcome. Some of the results follow. Values without a mark were called inactive. No stated cut-off is given here; in the data, active means normalized growth mostly below about 0.91 (no sharp cut-off); inconclusive means no clear call, values can overlap the other calls; inactive means mostly above about 0.92.

This test is described as follows: chemical genetic growth profiling, strain panel (AID 1159580).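 Further: tested at 20 µM; growth read once vehicle control cultures reached saturation at 30 °C; 1 = growth at the plate median or of vehicle wells; lower values mean less growth of the strain.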 The conditions noted are these: S. cerevisiae deletion strains, growth OD.

For `O=C1c2ccccc2C(=O)C1c1ccc(Br)cc1`, the normalized growth runs as follows: (locus YHR030C, strain SLT2, hits give low values) 0.851 (active); (locus YHR079C, strain IRE1, hits give low values) 0.816 (active); (locus YJL095W, strain BCK1, hits give low values) 0.888; (locus YJR066W, strain TOR1, hits give low values) 0.823 (active); (locus YLR113W, strain HOG1, hits give low values) 0.717 (active); (locus YNL183C, strain NPR1, hits give low values) 0.818 (active). Besides, the normalized growth was 0.853 (active) (locus YOR231W, strain MKK1, hits give low values) and 0.712 (active) (locus YPL256C, strain CLN2, hits give low values).
